# Assay outcomes deposited in PubChem BioAssay by National Center for Advancing Translational Sciences (NCATS).
# The list is not random: actives were taken first. Their share in the collection is about 9.4%.
# ELG1 repair inh: blocks ELG1-dependent DNA repair in HEK293T cells; 330,000 compounds, 2.3% hits; HEK293T ELG1-luciferase reporter, luminescence, 16 h; DNA damage induced by 5-fluorouridine; AID 504467; Potency, µM (highest dose often 46.1 µM), inactives show at the top dose activity change, negative = inhibition, usual class: inhibitors; further: on the % scale 0 is the no-effect control and ±100 the full control effect; nearly all actives have a fitted effect of over 55% in size
#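 In this reporter screen, reduction of luminescence relative to DMSO vehicle indicated activity. Compounds and 5-fluorouridine were added together to 2,000 cells per well, incubated for 16 hr at 37 °C, then developed with ONE-Glo.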
# ELG1 genotoxic: genotoxicity induction in ELG1-luciferase HEK293T cells | HEK293T ELG1-luciferase reporter, luminescence, 16 h | 330,000 compounds, 1.3% hits | AID 504466 | Potency, µM (series often up to 46 µM), for the others: top-dose activity change, positive = activation, hits mostly activators; further: % of control where 0% means no effect; nearly all actives have a fitted effect of over 60% in size
#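 16 hr compound incubation (37 °C, 5% CO2) of HEK293T cells carrying luciferase-tagged ELG1; luciferase then measured by ONE-Glo luminescence after 30 min at RT.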
# NPC1 prom act: NPC1 promoter activation. 320,000 compounds, 2.4% hits. Huh7 NPC1 promoter luciferase reporter, 24 h. Potency, µM (doses to about 9.22 µM), for the others: top-dose activation, most hits filed as activators. AID 485313; further: % of control where 0% means no effect; nearly all actives have a fitted effect of over 60% in size
#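 In 1536-well qHTS, Huh7 cells harboring an NPC1 promoter–luciferase construct received compound for 24 h; activation was quantified by luminescence following luciferase reagent addition.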
# FLuc counter: inhibits or activates purified firefly luciferase, miR-21 counter-screen. Potency, µM (titrated, usually from 57.5 µM), for the others: at the highest dose activity change, negative = inhibition, hits mostly inhibitors. P08659. AID 588342. purified FLuc, Km substrates, luminescence inhibition. 360,000 compounds, 6.9% hits;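 further: plate controls were vehicle for no effect and reference inhibitor for full effect; nearly all actives have a fitted effect of over 55% in size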
# Target sequence (P08659 whole entry, looked up): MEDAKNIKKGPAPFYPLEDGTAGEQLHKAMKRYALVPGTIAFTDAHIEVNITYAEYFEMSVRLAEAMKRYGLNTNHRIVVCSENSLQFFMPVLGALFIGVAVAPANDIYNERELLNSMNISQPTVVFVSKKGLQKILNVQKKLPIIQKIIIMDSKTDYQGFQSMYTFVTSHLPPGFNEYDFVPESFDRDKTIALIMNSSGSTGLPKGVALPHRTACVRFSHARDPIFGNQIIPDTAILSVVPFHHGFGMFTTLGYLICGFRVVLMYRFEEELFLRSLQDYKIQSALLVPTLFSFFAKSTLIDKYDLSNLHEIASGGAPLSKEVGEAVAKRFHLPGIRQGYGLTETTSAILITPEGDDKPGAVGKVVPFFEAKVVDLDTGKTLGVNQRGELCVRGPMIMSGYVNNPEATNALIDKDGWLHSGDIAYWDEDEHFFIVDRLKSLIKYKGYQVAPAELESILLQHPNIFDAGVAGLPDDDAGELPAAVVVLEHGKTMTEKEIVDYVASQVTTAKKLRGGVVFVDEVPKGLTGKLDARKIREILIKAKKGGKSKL
#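 Biochemical qHTS of compounds, final roughly 60 µM downward over six points, against 10 nM purified firefly luciferase using Km concentrations of substrates (10 uM D-luciferin, 10 uM ATP) in Tris acetate pH 7.5 buffer; luminescence output.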
# SMN2 splice enh: enhancers of SMN2 splice variant expression. HEK293 SMN2-luciferase splicing reporter, luminescence, 30-36 h. 210,000 compounds, 2.8% hits. Potency, µM (titrated, usually from 46.1 µM), without a hit: top-dose activity change, positive = activation, most hits filed as activators. AID 1458; further: % of control where 0% means no effect; nearly all actives have a fitted effect of over 55% in size
#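 qHTS luciferase splicing reporter: luminescence rises when SMN2 exon 7 is included in transfected HEK293 cells. Compound exposure lasted 30-36 h at 37C, with 4.5 mM final sodium butyrate as control, followed by a ONE-Glo read.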
# Rab9 prom act: Rab9 promoter activation | Huh7 Rab9 promoter-luciferase reporter, luminescence, 24 h | Potency, µM (series often up to 9.22 µM), without a hit: top-dose activation, negative = inhibition, most hits filed as activators | 320,000 compounds, 2.8% hits | AID 485297; further: % of control where 0% means no effect; nearly all actives have a fitted effect of over 60% in size
#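 Rab9 promoter-driven luciferase in stably transfected Huh7 cells; 1500 cells/well rested 2 h, exposed to compound in DMSO for 24 h at 37 °C, 5% CO2. Luminescence read 10 min after adding luciferase reagent at ambient temperature.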
# An asterisk follows results filed as active; ? = inconclusive; nt = no result given; [ ] = another dose, or the depositor's remark. The call rests on the fitted dose curve; in most records, active means well fitted curve in the direction sought with a large enough effect; inconclusive means small, poorly fitted or top-dose-only effect, or another doubt; inactive means no such curve, though single readings can be large; an effect the other way counts as inactive or inconclusive. Potency means the concentration at half of the fitted maximal effect.
SMILES,ELG1 repair inh,ELG1 genotoxic,NPC1 prom act,FLuc counter,SMN2 splice enh,Rab9 prom act
COCCN1CCN(C(=O)c2ccc3nc(Cc4ccc(OC)c(OC)c4)oc3c2)CC1,16%,0%,-28%,1%,nt,-18%
CC(=O)c1ccc(OCc2cc(C(=O)N3CCCCCCC3)no2)cc1,16%,-6%,14%,?,nt,28%
COc1cc2oc(=O)c(CC(=O)N3CCCCC3)c(C)c2cc1OC,nt,nt,nt,-5%,-8%,nt
COc1ccc(NC(=O)Cn2nnc(C(=O)NCc3ccc4c(c3)OCO4)c2N)c(OC)c1,8%,1%[9.26 µM],1%,0%,nt,2%
Cc1ccn2c(=O)cc(COc3cccc(NC(=O)Nc4cccc(Cl)c4C)c3)nc2c1,nt,nt,nt,-2%,nt,nt
Clc1ccc(OCCSc2ncccn2)cc1,?,8.2µM*,2.5µM*,6.7µM*,25µM*,3.5µM*
Oc1ccc(O)c(-c2cnns2)c1,?,-1%,-14%,8.5µM*,9%,-6%
Nc1nc(C2CC2)c(Sc2sc(N)nc2C2CC2)s1,-2%,-6%,1%,-1%,16µM*,-3%
COc1ccc(N2CCN(C(=O)CCc3ccc(S(=O)(=O)NCC(C)C)cc3)CC2)cc1,?,-2%,-5%,4%,-113%,-17%
CCn1c(C)cc(/C=C2/SC(=S)NC2=O)c1C,?,?,?,4.8µM*,?,?
CCN(c1ccccc1C)S(=O)(=O)c1nnc(NC(=O)c2ccc(OC)c(OC)c2)s1,nt,nt,nt,1%,nt,nt
COc1ccc(C2=Nc3ccccc3N(CC(=O)Nc3cccc(C(C)=O)c3)C(=O)C2)cc1,nt,nt,nt,-19%,nt,nt
Cc1nc(/C(N)=N/OC(=O)c2ccccc2Cl)c(C(F)(F)F)o1,?,?,?,11µM*,nt,?
CCOc1ccc2nc(NCCCNC(=O)c3cc(OC)c(OC)c(OC)c3)c(C#N)cc2c1,6.5µM*,-5%,-2%,0%,nt,-4%
CCOc1cc(/C=N/NC(=O)c2ccc(CN3CCOCC3)cc2)ccc1OCc1ccccc1,18µM*,-13%,-8%,-1%,-47%,-19%
Cc1ccc(-n2c(C)cc(/C=N/NC(=O)c3ccncc3)c2C)cc1C,-9%,-1%,-7%,8.5µM*,-22%,24%
O=C(CC(=O)c1cc(Cl)ccc1O)c1ccccc1,?,?,?,?,-57%,?
Fc1cc2[nH]c(=S)[nH]c2c(Br)c1N1CCSCC1,?,11%,11%,13µM*,nt,10%
COc1cc(Cl)cc(/C=C/c2ccc3ccccc3n2)c1OC(C)=O,?,?,2µM*,6.7µM*,2.5µM*,2.5µM*
Cc1ccc2nc(/C=C/c3cccc(F)c3)ccc2c1,?,1.8µM*,3.5µM*,1.2µM*,10µM*,2µM*
Cc1ccc(CSc2ccc(-c3ccco3)nn2)cc1,?,?,3.5µM*,4.8µM*,11µM*,2.8µM*
CC(=O)/C=C1\C(=O)N(C)c2ccccc21,nt,nt,-30%[46.1 µM],nt,nt,-44%[46.1 µM]
Cc1oc(C(C)(C)C)cc1C(=O)NC(Cc1ccccc1)C(=O)O (centres undefined),13%,3%,0%,-18%,nt,-4%
CCCCOc1ccc(C(=O)N(Cc2ccc(C(C)C)cc2)C2CCS(=O)(=O)C2)cc1 (centres undefined),nt,nt,nt,-6%,-14%,nt
Cc1ccc(-n2cnnn2)cc1Cl,9%,27%,-3%,-4%,-1%,-1%
Cn1cc(Br)c(C(=O)N/N=C/c2cc3c(cc2Cl)OCO3)n1,?,?,2.8µM*,6µM*,nt,?
CCCC(=O)Nc1ccc(Cc2ccc(NC(=O)CCC)c(C(=O)O)c2)cc1C(=O)O,6%,2%,-3%,?,-9%,-3%
C[N+](C)(CCCOc1ccccc1)c1ccccc1,nt,nt,nt,nt,-15%[20.6 µM],nt
Clc1ccc2nc(COc3ccccc3)[nH]c2c1,?,?,-1%,12µM*,nt,?
